# Screening data as filed in PubChem BioAssay.
# Rows were chosen to be rich in hits. Some 2.3% of all compounds tested hit in one or more screens of this group.
# PME-1 inh = blocks human protein phosphatase methylesterase 1 | inhibition, % at 5.9 µM | 0.53% of 320,000 active | AID 2130 | recombinant PME-1, FP-Rh probe fluorescence polarization;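 active = inhibition above the campaign mean of all compounds plus 3 SD, cut at about 26% in these data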;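 note: competitive labeling of PME-1 active site by serine hydrolase directed probe; 0% = PME-1 with DMSO and 100% = wells lacking PME-1 enzyme; inhibitors block probe labeling so polarization falls and inhibition rises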
# PAD4 inh = inhibitors of human PAD4. Q9UM07. recombinant PAD4, RCA probe fluorescence polarization. inhibition, % at 6.36 µM. 0.41% of 330,000 active;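 active = percent inhibition above a cutoff equal to the mean of all tested compounds plus 3 SD, cut at about 15% in these data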;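 note: 0% = PAD4 with RCA probe and DMSO and 100% = probe without PAD4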
# Target sequence (Q9UM07 whole entry, looked up): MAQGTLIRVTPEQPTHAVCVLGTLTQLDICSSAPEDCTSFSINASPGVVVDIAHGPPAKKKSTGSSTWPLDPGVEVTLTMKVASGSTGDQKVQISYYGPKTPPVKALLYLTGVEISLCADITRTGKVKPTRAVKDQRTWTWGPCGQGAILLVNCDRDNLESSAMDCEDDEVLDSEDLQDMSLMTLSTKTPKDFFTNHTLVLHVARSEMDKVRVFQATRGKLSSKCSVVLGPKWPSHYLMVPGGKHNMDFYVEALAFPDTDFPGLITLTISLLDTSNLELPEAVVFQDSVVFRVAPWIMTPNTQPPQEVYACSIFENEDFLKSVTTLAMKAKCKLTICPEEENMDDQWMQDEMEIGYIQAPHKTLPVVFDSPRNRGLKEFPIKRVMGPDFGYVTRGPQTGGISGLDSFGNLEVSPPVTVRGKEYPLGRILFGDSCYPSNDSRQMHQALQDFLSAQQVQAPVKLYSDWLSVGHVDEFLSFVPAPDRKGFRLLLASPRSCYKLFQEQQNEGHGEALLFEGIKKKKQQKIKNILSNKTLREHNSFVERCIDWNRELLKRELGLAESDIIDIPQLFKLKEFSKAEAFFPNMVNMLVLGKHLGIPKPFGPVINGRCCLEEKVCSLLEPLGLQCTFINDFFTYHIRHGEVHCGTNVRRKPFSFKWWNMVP
# pPAFAH inh = inhibitors of human plasma PAF acetylhydrolase (pPAFAH); recombinant pPAFAH, FP-rhodamine probe fluorescence polarization; inhibition, % at 3.39 µM; 1.5% of 330,000 active; AID 463082;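 active = inhibition above the mean inhibition across the screen plus 3 SD, cut at about 25% in these data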;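 note: inhibitors block binding of the rhodamine activity-based probe so polarization drops; 0% = enzyme with DMSO and 100% = wells lacking pPAFAH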
# GSTO1 inh = blocks human GSTO1 in RBBP9 counter-screen. P78417. recombinant GSTO1, activity-based probe fluorescence polarization. inhibition, % at 5.96 µM. 1.1% of 300,000 active. AID 1974;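 active = inhibition above the campaign mean inhibition plus 3 SD, cut at about 35% in these data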;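 note: 0% = GSTO1-1 with DMSO and 100% = wells lacking GSTO1-1 enzyme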
# Fam108B inh = Fam108B inhibition, counter-screen for RBBP9 inhibitors; recombinant Fam108B, FP-Rh probe fluorescence polarization; inhibition, % at 9.51 µM; 0.33% of 300,000 active;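 active = inhibition above the screen mean inhibition plus 3 SD, computed separately per campaign, cut at about 18% in these data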;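 note: inhibitors lower polarization as less probe binds the enzyme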
# * hit, by the source's call; nt = no result given.
SMILES,PME-1 inh,PAD4 inh,pPAFAH inh,GSTO1 inh,Fam108B inh
Cc1cc(C)nc(/N=C(\N)Nc2ccccc2-c2ccccc2)n1,-2,0,-3,-1,-1
COCCNC(=O)CSc1cc(-c2ccccc2)c2ccc(OC)cc2n1,-3,-3,30*,-15,4
O=C(Nc1ccccc1C(=O)O)c1ccc(Cl)c(S(=O)(=O)N2CCOCC2)c1,-5,-1,-3,-3,1
COc1ccc(-c2cc(-c3ccc(C)cc3)n[nH]2)c(O)c1,47*,0,-11,-3,5
COc1ccc(C2=CC3=C(Br)C(=O)C(C)(OC(=O)c4cccs4)C(=O)C3=CO2)cc1 (centres undefined),-1,-10,28*,35,8
Nn1c(SCC(=O)N2CCN(S(=O)(=O)c3ccc(Cl)cc3)CC2)nnc1-c1cccs1,10,1,31*,-8,1
CC(Sc1ccccc1)C(=O)NN=C1CCN(C)CC1 (centres undefined),-5,-3,-5,7,4
CC(=O)Nc1ccc(S(=O)(=O)NCC(=O)OCC(=O)N2CCN(c3ccccc3)CC2)cc1,-6,-1,1,7,1
CCC1Oc2ccc(C)cc2N(CC(=O)NCc2cccs2)C1=O (centres undefined),9,1,0,7,2
COc1cc(NC(=O)c2ccc3c(c2)OCO3)c2ncccc2c1,-3,-1,-2,3,-1
O=C1CC(NS(=O)(=O)c2ccc(F)cc2)CN1c1ccc2c(c1)OCCO2 (centres undefined),2,1,2,4,-5
NC(=O)c1ccc(NC(=O)COC(=O)CNC(=O)c2sc3ccccc3c2Cl)cc1,9,0,0,nt,nt
Cc1ccc(S(=O)(=O)N2CCN(C(=O)C(C)Cn3cncn3)CC2)cc1 (centres undefined),0,-1,1,-5,-3
O=C(CCl)N=c1sccn1Cc1ccccc1Cl,1,-40,1,102*,-1
COC(=O)CCC(=O)OC1(C)C(=O)C=C2C=C(C3CC3)OC=C2C1=O (centres undefined),4,2,26*,19,3
CCNC(=S)NNC(=O)c1cc(-c2ccc(OCC)cc2)nc2ccccc12,1,0,27*,-1,0
Cc1ccc(O)c(C(=O)c2cc(C#N)c(=O)n(-c3nccs3)c2)c1,33*,-11,9,9,8
COc1cc(C(=O)O)ccc1OCc1ccncc1,-1,-2,2,-3,1
COc1cc(CN2CCC(n3nccc3NC(=O)C3CC3)CC2)cc(OC)c1,0,0,2,-1,0
CCC1=NN2C(=N)/C(=C/c3cc(C)n(Cc4ccccc4)c3C)C(=O)N=C2S1,-7,-5,18,-67,-6
O=C(Nc1ccc(-c2csc(Nc3ccccc3)n2)cc1)c1cccc(C(F)(F)F)c1,8,-1,0,-8,4
CC(CC(=O)O)Nc1ccccc1O (centres undefined),7,-5,19,48*,1
COc1ccc(N(C(=O)CCl)C(C(=O)NC2CCCCC2)c2cccnc2)cc1 (centres undefined),4,2,1,98*,0
CCOC(=O)CN1CCC(c2cc(-c3ccc(Cl)cc3)n[nH]2)CC1,-4,-8,31*,1,-6
N#Cc1c(-c2ccccc2)nc(SCC(=O)Nc2nnc(C(F)(F)F)s2)[nH]c1=O,-8,-5,-9,67*,3
SMILES,PME-1 inh,PAD4 inh,pPAFAH inh,GSTO1 inh,Fam108B inh
CCOC(=O)C[n+]1c(C)sc2ccc(OC)cc21,-1,18*,5,5,-2
CC(Sc1nc2sc3c(c2c(=O)n1-c1ccccc1)CCCC3)C(=O)O (centres undefined),4,5,-2,-3,3
Cc1ccc(C)c(NS(=O)(=O)c2ccc(OCC(=O)N3CCCC3)cc2)c1,4,-1,25*,-3,2
O=C(COC(=O)c1cccc(Cl)c1Cl)NCc1cccs1,4,-4,33*,nt,nt
CC(NC(=O)COC(=O)c1ccc(N(C)C)cc1)c1ccccc1 (centres undefined),6,-2,33*,1,3
CC1CCCCN1c1ccc(N)cc1C(N)=O (centres undefined),7,1,2,0,0
CCc1nc2ccc(C(=O)NCCCN3CCN(c4ccccc4F)CC3)cc2nc1CC,-4,-2,6,2,-2
CCOc1ncccc1C(=O)OCC(=O)Nc1ccc(C(C)C)cc1,0,-2,30*,-1,2
COc1cccc(CN(C)C(=O)c2cc(S(=O)(=O)NC3CCCCC3)ccc2C)c1,nt,3,34*,nt,nt
O=C(COC(=O)Cc1ccsc1)Nc1cccc(F)c1,4,-2,29*,nt,nt
CCOc1ccc(NC(=O)C(c2ccccn2)N(C(=O)CCl)c2ccc(OC)cc2)cc1 (centres undefined),4,-9,12,36*,2
C/C(=C\C(=O)c1ccc(Cl)cc1)Nc1ccc(N2CCOCC2)cc1,1,-9,3,4,-1
CCc1nnc(NC(=O)c2sc3nc4c(cc3c2N)CCCCCC4)s1,29*,-1,15,-14,9
O=C1NC(=S)SC1=C1CCCC1,-5,1,34*,23,2
CC1CCN(C2=C(NS(=O)(=O)c3ccccc3)C(=O)c3ccccc3C2=O)CC1,3,-6,6,35*,2
COc1ccccc1C(C)NS(=O)(=O)c1cccs1 (centres undefined),-3,97*,5,-3,0
Cc1cc(C)cc(NC(=O)Nc2ccc3c(c2)N(C)C(=O)CS3)c1,1,-3,13,0,-5
CCc1cc(C(=O)N=Nc2c(O)[nH]c3ccc([N+](=O)[O-])cc23)c2ccccc2n1,-1,-7,33*,43*,9
CNC(=O)Nc1cccc(-c2cc(-c3c(Cl)cccc3Cl)no2)c1,-15,-8,13,-31,-19
Cc1ccsc1C(=O)N(C)C1CCS(=O)(=O)C1 (centres undefined),1,2,2,nt,nt
CCC(C)(C)C1CCc2[nH]nc(C(=O)NCCCNC(=O)OC(C)(C)C)c2C1 (centres undefined),3,2,0,0,4
CCCCONc1ncnc2nonc12,1,0,-4,5,-2
CC(=O)c1c(C)cc(C)c(CSc2nnc(-c3ccco3)o2)c1C,0,3,3,35*,0
O=c1c(N2CCOCC2)coc2ccccc12,2,1,5,1,0
COc1ccc(CNC(=O)C2CCC(=O)N(CCCN3CCCC3=O)C2)c(OC)c1 (centres undefined),-8,-2,7,6,0
COc1ccc(OC)c(/C=N/NC(=O)c2cc3c(OC)cccc3[nH]2)c1,13,1,25*,2,15
Cc1c([N+](=O)[O-])cc(S(=O)(=O)Nc2ccc(-c3ccc(N4CCCC4)nn3)cc2)cc1[N+](=O)[O-],14,3,29*,4,5
